40 sequences from the OligoGym collection can be followed below.
Further: reference of the scale not given here.

In one test the target is ACTL6A. As to the kind of experiment: pooled miR-30 sensor sort-seq; sequence = guide strand. The conditions noted are these: shRNA.
The sequence TGACTGACTCCTAACATTGTGT had a sensor-assay potency score (higher = more potent) of -0.541.
Still for that read-out and setting: the result for TTGAAGGACATAGCCATCGTGG reads -0.822.
Same read-out and setting: next, TTTGCTCTAGTATTCCACGGTG: -0.0557; TTGAATCTGACACTTGAAGTAC: -0.0659.
The same measure, in the same setting: next, AATAGCTTGGAAACTATCCCAG: -0.568.
For the sequence TTTGCAATCAATTTCAACCGCA, the sensor-assay potency score (higher = more potent) is 0.585.
TTACACATATAATTGTGCCAAG came in with a sensor-assay potency score (higher = more potent) of -1.42.
ATAGCTTGGAAACTATCCCAGT had a sensor-assay potency score (higher = more potent) of -0.733.
Same read-out and setting: the result for TTGTGTTTCCTGATAACCCCTT reads 0.282.
TACACTGCCATAGAGACCTGGT: the sensor-assay potency score (higher = more potent) is -0.00757.
Take TTGCTCTAGTATTCCACGGTGC: the sensor-assay potency score (higher = more potent) is -0.281.
TTGCTTGGAAATCCACATCTGT displayed a sensor-assay potency score (higher = more potent) of -0.451.
Still for that read-out and setting: next, TAATTGTGCCAAGACCTCGTAA: -0.587; TTGTGGTGACAACATGACTGAC: -0.897; TAGTAATAAAGTCTCCAGCAAG: -1.21.
In turn, TTAGTATCTATGTAGTAGGTGG had a sensor-assay potency score (higher = more potent) of 0.198.
TAGTATTCCACGGTGCCTCTGA displayed a sensor-assay potency score (higher = more potent) of 0.0107.
In turn, TTTTCTGAGACAGCTCTCTATT gave a sensor-assay potency score (higher = more potent) of -0.807.
With TTGACATGCATTTTGTAGGTAT, the sensor-assay potency score (higher = more potent) was 0.179.
In turn, TTTATCGCCATCTATTTCCATT gave a sensor-assay potency score (higher = more potent) of -1.13.
On to TAACCTGAGGCAACTTCTCTTT, for which the sensor-assay potency score (higher = more potent) was -0.605.
Still for that read-out and setting: next, TAGTGTTCAAACATTAACTCTG: 0.293.

A further test deals with ACTR3B. Described as above. The note with it: shRNA.
For the sequence TTGATCGCATTGATACCCGTGT, the sensor-assay potency score (higher = more potent) was -0.213.
The same measure, in the same setting: the result for TTGAGCTTGGTCAACTACCTTT reads -0.378; that for TTCTGCAAGATACTCTCTGTTT, -0.433.
The same measure, in the same setting: the result for TTACTTCATCAACAACATCTGA reads -0.87; that for TTTAAAAACCACTTGCTCCATG, -0.231; that for TACTGTTTGATCCACTTCCGGG, -0.539.
For the sequence TCTATAACAAACTTCTTCTGGT, the sensor-assay potency score (higher = more potent) amounted to 0.599.
Same read-out and setting: next, TTCATCAACAACATCTGAGATG: -0.638; TACGACATTCTTATACAGCGGG: -0.141; TACTTCATCAACAACATCTGAG: 0.487.
TTACATAACCTTCTGCCACTGG showed a sensor-assay potency score (higher = more potent) of 0.166.
TATAACAAACTTCTTCTGGTTG registered a sensor-assay potency score (higher = more potent) of -0.5.

In the next test the target is ACYP1. The description is as above. The note with it: shRNA.
In turn, TTTTCATTGTTGAAGTTTGCTT displayed a sensor-assay potency score (higher = more potent) of -0.234.
In the case of TTGTCGATGTGTGATTTAGGAC, the sensor-assay potency score (higher = more potent) is -0.517.
Consider TTCATAATCCACTGATATCAGG, for which the sensor-assay potency score (higher = more potent) was -1.09.
Regarding TCATTGTTGAAGTTTGCTTTGT, the sensor-assay potency score (higher = more potent) is -0.429.
For TATTAACACACAATAGTTCTAT, the sensor-assay potency score (higher = more potent) was 0.336.
Turning to ATAACTTATTGACTAATGCTAA, the sensor-assay potency score (higher = more potent) is -0.709.
